Compound activity deposited in PubChem BioAssay by National Center for Advancing Translational Sciences (NCATS).
Most compounds without a hit are left out; they make up all but 3.2% or so of the library.
TbPYK inhibitor: T. brucei pyruvate kinase inhibition; TbPYK enzyme, Kinase-Glo Plus ATP luminescence, 45 min; Potency, µM (doses to about 76.8 µM), for inactives: top-dose activity, negative = inhibition, usual class: inhibitors; hit rate 0.12% among 410,000; AID 624173; note: nearly all actives have a fitted effect of over 50% in size
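TbPYK + substrate in 50 mM TEA pH 7.2, 100 mM KCl, 10 mM MgCl2, 0.05% BSA, 0.01% Tween-20; cpd pinned; ADP 130 uM final; 45 min RT; Kinase-Glo Plus 10 min; luminescence endpoint.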
AMA1-RON2 inh: disrupts binding of P. falciparum AMA1 to RON2; AID 720542; AlphaScreen AMA1-biotinylated RON2 peptide binding; Potency, µM (highest dose often 58.2 µM), inactives show at the highest dose activity change, negative = inhibition, most hits filed as inhibitors; hit rate 0.2% among 360,000;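 note: 0% = vehicle wells and -100% = peptide control; nearly all actives have a fitted effect of over 45% in size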
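AMA1 (3D7) with his tag at 25 nM final met compounds first, then biotinylated RON2 peptide at 25 nM; detection used donor plus acceptor beads, 10 µg/mL apiece, read by AlphaScreen after 30 min at room temperature.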
RE007 growth inh: less growth of the S. pombe RE007 Vpr strain. S. pombe RE007 Vpr strain, BacTiter-Glo ATP luminescence, 24 h. hit rate 0.21% among 360,000. Potency, µM (doses to about 92.2 µM), for the others: at the top dose activity change, negative = less growth, hits mostly inhibitors. AID 651644; active = well fitted falling curve with a large enough effect; inconclusive = small, poorly fitted or top-dose-only effect; inactive = no such curve, though single readings can be large or run the other way; note: nearly all actives have a fitted effect of over 50% in size
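Fission yeast strain RE007, carrying one chromosomally integrated HIV-1 vpr copy, was seeded at OD 0.01 in PMG+AL medium with 23 nL pinned compound. After 24 h at 30 °C and 99% humidity, viability was read by BacTiter-Glo luminescence.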
LmPK inh: blocks Leishmania mexicana pyruvate kinase activity | purified LmPK, Kinase-Glo ATP luminescence, 1 h | Potency, µM (highest dose often 57.5 µM), for the others: at the top dose activity change, negative = inhibition, actives largely listed as inhibitors | hit rate 0.37% among 290,000 | AID 1721
Target sequence (Q27686 whole entry, looked up): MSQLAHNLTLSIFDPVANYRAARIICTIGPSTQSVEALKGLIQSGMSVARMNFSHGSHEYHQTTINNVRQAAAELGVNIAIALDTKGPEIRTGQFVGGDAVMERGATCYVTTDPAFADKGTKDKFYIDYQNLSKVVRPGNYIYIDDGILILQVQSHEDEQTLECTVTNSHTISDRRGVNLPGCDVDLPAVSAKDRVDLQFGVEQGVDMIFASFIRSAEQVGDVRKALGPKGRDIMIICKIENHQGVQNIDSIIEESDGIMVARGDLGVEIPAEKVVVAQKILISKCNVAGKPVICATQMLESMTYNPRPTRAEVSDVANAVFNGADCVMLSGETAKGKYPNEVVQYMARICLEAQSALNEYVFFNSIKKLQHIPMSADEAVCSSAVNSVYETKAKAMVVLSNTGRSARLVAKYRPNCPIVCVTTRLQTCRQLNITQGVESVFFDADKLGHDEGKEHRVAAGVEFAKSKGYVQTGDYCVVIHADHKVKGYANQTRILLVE
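Purified LmPK (0.1 nM) with 0.5 mM PEP and 0.1 mM ADP in imidazole buffer pH 7.2 with MgCl2/KCl, 1 h at room temperature. ATP formed was read by luciferase luminescence and normalized to no-enzyme and uninhibited controls.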
Sm TGR inh: S. mansoni TGR enzyme inhibition. Q962Y6. purified TGR, DTNB reduction, TNB absorbance 405 nm. Potency, µM (titrated, usually from 114 µM), without a hit: at the highest dose activity change, negative = inhibition, usual class: inhibitors. hit rate 3% among 360,000; note: nearly all actives have a fitted effect of over 60% in size
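First, TGR (20 nM dispensed) and NADPH were mixed with compound. Second, a 15 min room-temperature incubation followed. Third, further NADPH and then DTNB were added to start the reaction. Finally, TNB absorbance was monitored kinetically.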
Starred values were filed as active, the others as inactive; ? = inconclusive; · = no result shown; [ ] = dose if it differs, or a comment. Unless noted, calls come from the whole dose curve; as a rule, active = well fitted curve in the direction sought with a large enough effect; inconclusive = small, poorly fitted or top-dose-only effect, or another doubt; inactive = no such curve, though single readings can be large; an effect the other way counts as inactive or inconclusive. Unless noted, % is set by controls: 0 for no effect and ±100 for the full control effect; potency is the fitted concentration of half-maximal effect.

SMILES	TbPYK inhibitor	AMA1-RON2 inh	RE007 growth inh	LmPK inh	Sm TGR inh
CC(=O)c1ccc(OCc2cc(C(=O)N(C)Cc3ccon3)no2)cc1	3.2%	3.9%	20.6%	-3.7%	-16.6%
CCc1ccc(CNC(=O)c2sc3ncccc3c2-n2c(C)ccc2C)cc1	-3.4%	·	·	·	-1.9%
O=C(NN1C(=O)/C(=C/C=C/c2ccccc2)SC1=S)c1ccncc1	-2.1%	3.2%	-22.8%	13.3%	-22.8%
CN(C)C(=O)COc1ccc(S(=O)(=O)c2ccc(OCC(=O)N(C)C)cc2)cc1	-2.0%	5.4%	8.2%	-0.1%	79.4µM*
O=C(NCc1ccc(F)cc1)c1c(O)c2cccc3c2n(c1=O)CCC3	-1.1%	2.1%	14.7%	0.7%	1.1%
Cc1ccc(C2=NN(C(=O)CCl)C(c3cccs3)C2)o1 (centres undefined)	-1.3%	0.0%	-1.4%	0.2%	3.16µM*
CCSC(=O)N=Nc1ccc(O)cc1	-12.5%	-18.0%	15.8µM*	·	·
COc1ccccc1CNS(=O)(=O)c1ccc2c(c1)NC(=O)C(C)C(=O)N2 (centres undefined)	-2.3%	·	·	·	-2.8%
Cc1cc(Br)ccc1NC(=O)c1cc2c(=O)n(C)c3cc(Cl)ccc3c2s1	0.2%	·	·	·	3.2%
CC(/C=N/NC(=O)c1cnccn1)=C\c1ccco1	-1.7%	45.5%	-5.3%	-6.7%	28.2µM*
COc1cc(CN2CCCC(CO)(Cc3cccc(Cl)c3)C2)cc(OC)c1O (centres undefined)	-0.3%	-12.7%	5.7%	-10.2%	28.2µM*
CCOC(=O)c1c(-c2ccc(C)o2)csc1NC(=O)CN1CCCCC1	1.6%	-5.3%	-16.4%	3.2%	8.91µM*
Cc1ccc(C)c(NC(=O)N2CCN(C(=O)c3nsc4ccccc34)CC2)c1	-2.9%[15.4 µM]	·	·	·	-16.3%
CCCCOc1ccc(C(=O)Nc2cc(-c3cn4cccnc4n3)ccc2OC)cc1	-3.3%	·	·	·	0.2%
Cc1ccc([N+](=O)[O-])c2c1C(N1CCCC1)C(C)(C)O2 (centres undefined)	-20.0%	-5.1%	-4.8%	-3.9%	56.2µM*
Cc1ccc(NC(=O)C2CCN(C(=O)c3cnn(-c4ccccc4)c3-n3cccc3)CC2)cc1	-0.8%	·	·	·	-1.9%
Cc1occc1-c1nnc(SCC(=O)c2ccc3c(c2)OCCO3)n1CC1CCCO1 (centres undefined)	1.8%	-3.7%	6.9%	2.5%	50.1µM*
COc1ccc(C)cc1NC(=O)CSc1nc(=O)n(Cc2ccco2)c2c1CCC2	?	·	·	·	35.5µM*
CC(C)N1CCC(=NNc2ccc(S(=O)(=O)N3CCOCC3)cc2[N+](=O)[O-])CC1	3.8%	-11.3%	3.6%	0.1%	35.5µM*
Oc1ccc(/C=N/n2c3ccccc3c3ccccc32)cc1	4.7%	-8.0%	31.6µM*	6.6%	4.6%
Cc1ccc(N2C(=O)CSC2c2ccc3c(c2)OCO3)cc1 (centres undefined)	2.4%	7.1%	-0.5%	-4.4%	-0.4%
CCCS(=O)(=O)c1c(S(=O)(=O)CCC)c2c3ccccc3ccn2c1C(=O)OC	-10.2%	-0.2%	-6.8%	4.0%	?
CCc1nc2nc(C)cc(Nc3cc(C)ccc3C)n2n1	0.4%	·	·	·	?
C=C1CN(CC(=O)OC)S(=O)(=O)c2ccccc21	2.9%	0.0%	3.8%	6.4%	0.0%
ClC(Cl)(c1nnnn1-c1ccccc1)c1nnnn1-c1ccccc1	?	-18.8%	?	-23.8%	20µM*
SMILES	TbPYK inhibitor	AMA1-RON2 inh	RE007 growth inh	LmPK inh	Sm TGR inh
COc1cccc(C(Nc2ccccn2)c2oc(CO)cc(=O)c2O)c1 (centres undefined)	-7.6%	-18.9%	20.7%	17.9%	3.16µM*
CCOc1cccc2c1OC(c1cc(OC)c(OC)c(OC)c1)N1N=C(c3ccc(C)o3)CC21 (centres undefined)	-8.5%	52.8%	?	-6.4%	44.7µM*
O=C(O)CSc1cccc[n+]1[O-]	-1.9%	-8.9%	16.0%	-3.6%	5.8%
NC(=O)COC(=O)c1cc(-c2ccco2)nc2ccccc12	3.7%	-23.4%	0.9%	-12.3%	3.16µM*
Cc1ccc(S(=O)(=O)CNC(=S)c2cccc(C)c2)cc1	-1.2%	-5.4%	12.4%	-0.5%	3.55µM*
NC(=O)C1CCN(C2CC(=O)N(Cc3ccc(N4CCCC4=O)cc3)C2=O)CC1 (centres undefined)	-4.0%	16.6%	?	2.4%	35.5µM*
N[C@@H](Cc1c[nH]c2ccccc12)C(=O)O	·	·	·	-1.8%	14.1µM*
Cc1ccc(C)c(N2CCN(C(=O)c3c(C)oc4nc(C)nc(N5CCOCC5)c34)CC2)c1	5.5%	·	·	·	-0.6%
CCCS(=O)(=O)c1c(S(=O)(=O)CCC)c2c(N)cccn2c1C(=O)c1ccc(Br)cc1	-5.8%	3.8%	1.5%	0.8%	?
Cc1ccc(S(=O)(=O)c2cn(CC(=O)Nc3ccc(F)cc3)c3cc4c(cc3c2=O)OCO4)cc1	2.9%	·	·	·	-5.9%
COc1ccc(C(=O)OCC(=O)NCc2ccco2)cc1OC	3.5%	-4.1%	-2.8%	2.6%	35.5µM*
CC(C)c1ccc(NCCC(=O)c2ccc(Br)cc2)cc1	-18.4%	-5.6%	-2.1%	3.4%	?
O=C(CSc1nc2ccc(Cl)cc2[nH]1)N1CCN(C(=O)c2ccco2)CC1	?	20.8%	·	-4.4%	50.1µM*
CC(C)N(Cc1c(O)ccc2c(=O)c(-c3ccc(Cl)cc3)coc12)C(C)C	-1.1%	10.2%	15.3%	13.2%	39.8µM*
CCOc1ccccc1NC(=O)c1cc(S(=O)(=O)N2CCOCC2)cn1C	-1.9%	·	·	·	-4.1%
COc1cc(OC)cc(C(=O)Nc2cc3c(cc2N2CCCC2)n(C)c(=O)c(=O)n3C)c1	7.2%	·	·	·	?
CC(C)c1nnc(NC(=O)c2nc(S(=O)(=O)Cc3ccccc3)ncc2Cl)s1	-5.2%	63.0%	10.5%	1.5%	39.8µM*
CC(=NNC(=S)N1CC2CCC(CC2)C1)c1nccs1	?	?	31.6µM*	·	·
O=C(c1ccc2c3n(nc2c1)-c1ccc(Cl)cc1CO3)N1CCCCC1	-18.5%	-2.1%	-16.3%	25.1µM*	-0.2%
CCOc1ccccc1NC(=S)NC(=O)C1CCCCC1	-3.0%	43.1%	-26.3%	-7.0%	8.91µM*
CCOC(=O)c1cc(-c2ccc(OC)cc2)n(CCC(=O)NC2CCCCC2)c1C	0.6%	·	·	·	6.0%
CCCCn1c(SCC(=O)c2ccc3c(c2)OCCO3)nnc1-c1ccoc1C	-12.8%	-0.2%	22.4%	0.7%	?
COc1ccc(NC(=O)CC2C(=O)N(c3ccccc3)C(=O)N2Cc2cccnc2)cc1 (centres undefined)	1.8%	·	·	·	2.5%
